Hits are enriched below; roughly 19% of the tested compounds scored in any of these assays.
ELG1 DNA repair = qHTS screen for small molecules that inhibit ELG1-dependent DNA repair in human embryonic kidney (HEK293T) cells expressing luciferase-tagged ELG1; HEK293T ELG1-luciferase reporter, luminescence, 16 h; DNA damage induced by 5-fluorouridine; 330,000 compounds, 2.3% hits; AID 504467, 2011; Potency, µM (titrated, usually from 46.1 µM), for inactives: at the top dose activity change, negative = inhibition, usual class: inhibitors; note: potency is the fitted concentration of half-maximal effect; nearly all actives have a fitted effect of over 55% in size
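5-Fluorouridine DNA damage + compound/DMSO, 2,000 cells/well, 16 h, 37 °C/5% CO2. ONE-Glo, 30 min RT, luminescence. Readout = decrease in reporter signal.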
IL-1B inflam inh = qHTS for Inhibitors of Inflammasome Signaling: IL-1-beta AlphaLISA Primary Screen. THP-1 LPS/ATP IL-1B secretion, AlphaLISA, 16 h; active compounds read low. activity change, % at 57.5 µM. 360,000 compounds, 4.7% hits; in the data active = activity change below about -50%; inconclusive = mostly about -30% to -49%
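Secreted IL-1B measured by AlphaLISA bead assay after 16 h compound exposure of THP-1 cells; compounds (final up to 57.5 uM) added 1 h before LPS (250 ng/mL) and ATP (1.25 mM) stimulation; lower signal means less secretion.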
Giardia killer = Small Molecules that selectively kill Giardia lamblia: qHTS. Giardia lamblia trophozoite viability. activity change, % at 7.66 µM, hits read low. 340,000 compounds, 0.15% hits; in the data active = activity change below about -80%; inconclusive = between about -30% and that limit;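 note: parasites exposed to compound for two days anaerobically before the ATP read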
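Giardia trophozoites, 100 cells per well, were exposed to compounds for 48 hrs at 37 deg C under anaerobic conditions; viability was then read as ATP content by bioluminescence after 15-30 min at room temperature.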
DT40 TDP1 CPT = qHTS for Inhibitors of human tyrosyl-DNA phosphodiesterase 1 (TDP1): qHTS in cells in presence of CPT | 420,000 compounds, 12% hits | Potency, µM (top dose mostly 46.2 µM), for the others: top-dose activity change, negative = growth inhibition, actives largely listed as inhibitors | chicken DT40 Tdp1-/-;hTDP1 cells + 20 nM CPT, ATP luminescence, 48 h; note: potency is the fitted concentration of half-maximal effect; nearly all actives have a fitted effect of over 55% in size
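Chicken DT40 Tdp1-/- cells complemented with human TDP1, 400 cells/well, exposed to compounds plus 20 nM camptothecin for at least 48 h at 37 C; viability read as ATP content by CellTiter-Glo luminescence.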
TDP1 block = qHTS Assay for Inhibitors of Tyrosyl-DNA Phosphodiesterase (TDP1). Tyrosyl-DNA phosphodiesterase 1 (Homo sapiens), Q9NUW8. recombinant TDP1, AlphaScreen DNA substrate cleavage. Potency, µM (top dose mostly 130 µM), inactives show top-dose activity change, negative = inhibition, usual class: inhibitors. 350,000 compounds, 0.28% hits. AID 485290, 2010; note: potency is the fitted concentration of half-maximal effect; nearly all actives have a fitted effect of over 40% in size
Target sequence (Q9NUW8 whole entry, looked up): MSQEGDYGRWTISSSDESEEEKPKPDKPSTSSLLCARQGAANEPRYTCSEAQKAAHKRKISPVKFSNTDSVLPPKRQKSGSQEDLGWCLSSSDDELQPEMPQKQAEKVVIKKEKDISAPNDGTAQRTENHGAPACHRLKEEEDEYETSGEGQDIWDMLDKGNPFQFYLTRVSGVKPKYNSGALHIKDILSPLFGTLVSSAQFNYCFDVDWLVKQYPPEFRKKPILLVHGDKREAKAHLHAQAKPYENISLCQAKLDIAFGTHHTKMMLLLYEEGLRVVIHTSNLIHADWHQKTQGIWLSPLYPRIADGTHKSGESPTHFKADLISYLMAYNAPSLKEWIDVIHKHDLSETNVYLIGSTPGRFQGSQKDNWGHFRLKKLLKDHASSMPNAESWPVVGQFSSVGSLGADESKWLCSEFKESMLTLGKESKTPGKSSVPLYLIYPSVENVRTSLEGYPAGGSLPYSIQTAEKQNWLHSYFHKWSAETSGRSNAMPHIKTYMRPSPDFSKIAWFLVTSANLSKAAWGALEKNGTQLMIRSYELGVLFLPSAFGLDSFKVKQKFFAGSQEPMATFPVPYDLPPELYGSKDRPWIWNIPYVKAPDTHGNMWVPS
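Recombinant human Tdp1 (E. coli-expressed, 1 nM final) preincubated with compounds 15 min at room temperature, then 5'-biotin/3'-phosphotyrosine-FITC DNA substrate (15 nM final) added for 5 min. AlphaScreen beads (10 ug/ml final) added 10 min; cleavage lowers signal.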
TDP1 cell noCPT = qHTS for Inhibitors of human tyrosyl-DNA phosphodiesterase 1 (TDP1): qHTS in cells in absence of CPT | DT40 Tdp1-/- hTDP1 cells, no CPT, ATP luminescence, 48 h | Potency, µM (highest dose often 46.2 µM), inactives show top-dose activity change, negative = growth inhibition, hits mostly inhibitors | 420,000 compounds, 15% hits | AID 686978, 2013; note: potency is the fitted concentration of half-maximal effect; nearly all actives have a fitted effect of over 55% in size
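DT40 Tdp1-/-;hTDP1 cells, no CPT (DMSO vehicle only), 400 cells/well; compounds pin-transferred; ≥48 hr, 37 °C; CellTiter-Glo 30 min RT dark, luminescence read.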
The depositor's hits bear a star; ? = inconclusive; . = not tested or not shown; [ ] = remark or other dose. Unless noted, calls come from the whole dose curve; as a rule, active = well fitted curve in the direction sought with a large enough effect; inconclusive = small, poorly fitted or top-dose-only effect, or another doubt; inactive = no such curve, though single readings can be large; an effect the other way counts as inactive or inconclusive. % is set by controls: 0 for no effect and ±100 for the full control effect.

SMILES	ELG1 DNA repair	IL-1B inflam inh	Giardia killer	DT40 TDP1 CPT	TDP1 block	TDP1 cell noCPT
CCCNC(=O)C1(C)CCN(C(=O)c2ccccc2OC)C1 (stereo unspecified)	.	22	.	-20%	.	-3%
COc1cnc(-c2ccccn2)nc1Oc1ccc(Cl)c2ccccc12	?	-10	8	1.3µM*	10%	1.2µM*
COC(=O)[C@]12CCCCC=C1N(Cc1cccc3ccccc13)C(=O)[C@H](CC(=O)NCc1cccs1)C2	.	-60*	.	?	.	?
COc1ccc(CCN=Cc2c(C)[nH]n(-c3ccc([N+](=O)[O-])cc3)c2=O)cc1OC	3%	20	2	-8%	0%	3%
C/C(=N\NC(=S)NC(C)C)c1ccccc1OC(F)F	-8%	18	2	2.9µM*	3%	3.3µM*
O=C(N/N=C/c1ccc(Br)s1)c1c[nH]c2ccccc12	?	-81*	-12	?	0%	?
COc1ccc(N=C2SC(CC(=O)Nc3ccccc3)C(=O)N2CCc2ccccn2)cc1 (stereo unspecified)	?	-13	-18	?	-8%	?
CNc1ccc(Br)cc1C(O)c1ccccc1 (stereo unspecified)	?	4	0	1%	7%	1%
CSCC[C@H](N)C(=O)NCC1CCC(C(=O)Nc2ccc3c(c2)OCO3)CC1 (stereo partly specified)	12%	-23	-2	-5%	.	-22%
COc1cc(S(=O)(=O)N2CCN(C(=O)c3cccs3)CC2)ccc1NC(C)=O	.	22	.	1%	.	1%
CCC(=O)N1N=C(c2cccs2)CC1c1ccc(C)cc1 (stereo unspecified)	9%	-8	-3	?	.	?
CCOc1ccc(C(=O)Nc2ccc(N3CCN(C)CC3)cc2)cc1	?	-5	-4	4%	.	-5%
CCc1ccc(C(=O)OCC(=O)c2c(N)n(CC(C)C)c(=O)n(C)c2=O)cc1	8.2µM*	-7	-14	?	2%	?
COC(=O)c1cn(C(=O)c2ccc(C)c(C)c2)c2ccccc12	-17%	0	-9	?	3%	21µM*
COc1cccc(NC(=O)CCC(=O)Nc2ccc3nc(N4CCOCC4)cc(C)c3c2)c1	-24%	-3	11	?	-2%	15µM*
Oc1ccc(C23CC4CC(CC(C4)C2)C3)cc1O	5%	?	-15	?	.	?
CC1=C(C(=O)N(C)C)CC(CC(=O)NCC2CCCCC2)C(=O)N1Cc1ccccc1 (stereo unspecified)	.	1	.	-13%	.	-14%
COc1cc2oc3ccccc3c(=O)c2cc1OC	?	-51*	14	?	.	?
Cc1ccccc1C(=O)Nc1ccnn1C1CCN(C(=O)c2ccoc2)CC1	2%	6	11	0%	3%	1%
O=C(NCCc1ccccc1)c1ccc2c(c1)OCCCO2	?	-4	-89*	-23%	7%	13%
CN1CCN(C2=C(Cl)C(=O)N(C3CCCCC3)C2=O)CC1	-27%	?	18	?	0%	?
COc1ccc(CNC(=O)Cn2c(SCC(=O)Nc3ccc(OC)cc3)nc3ccccc32)cc1	.	.	.	?	-1%	?
O=C(CCN1CCCC1Cc1ccccc1)c1ccc2c(c1)OCCO2 (stereo unspecified)	.	-101*	4	2.6µM*	7%	2.3µM*
Cc1cccc(-n2nc3c(c2NC(=O)C(C)C)CSC3)c1	?	14	43	-25%	1%	-8%
CCOC(=O)C1(Cc2ccccc2)CCN(Cc2cccc(OC)c2O)CC1	?	-50*	-10	?	7%	?
SMILES	ELG1 DNA repair	IL-1B inflam inh	Giardia killer	DT40 TDP1 CPT	TDP1 block	TDP1 cell noCPT
O=S(=O)(NCc1nnnn1-c1ccc(F)cc1)c1ccc(F)cc1	.	17	.	-11%	.	-13%
O=c1cc(CN2CCN(Cc3ccccc3)CC2)c2cc(Cl)ccc2o1	0%	20	-10	-12%	-3%	-19%
Cc1ccc(/C([O-])=C(/C(=S)NCCN2CCOCC2)[n+]2ccccc2)cc1[N+](=O)[O-]	-22%	6	1	-5%	8%	5%
C=CCNC(=S)N/N=C/c1ccc(-c2cc(Cl)ccc2Cl)o1	-1%	2	5	?	5%	?
CC1C/C(=C/c2ccccn2)C(=O)/C(=C/c2ccccn2)C1 (stereo unspecified)	4.6µM*	-54*	-15	0.52µM*	0%	0.52µM*
Cc1cc(N)c2ccccc2[n+]1CCCCCCCCCCCCCC[n+]1c(C)cc(N)c2ccccc21	.	.	.	.	24%[56.1 µM]	.
Cc1nc(N2CCN(Cc3ccccc3)CC2)c(C#N)c2c1COC(C)(C)C2	7.3µM*	-2	-14	?	7%	26µM*
Cc1nn(C)c(C)c1S(=O)(=O)N1CCC(CO)(CC2CCCCO2)CC1 (stereo unspecified)	-3%	23	2	3%	4%	1%
CN(C(=O)c1cccc(NC(=O)Cc2ccc(NC(=O)C3CCN(C(=O)c4ccccc4)CC3)cc2)c1)C1CCC1	.	-13	-15	?	.	-30%
COCCNC(=O)CSc1nc2cc3c(cc2c(=O)n1Cc1ccc(C(=O)NCCc2ccc(OC)c(OC)c2)cc1)OCO3	.	.	.	8.2µM*	-4%	21µM*
CC(C)C[C@H]1CNC(=O)C(=O)N1C[C@@H]1CCCN1C[C@H](CC(C)C)N1C[C@H](Cc2ccc(O)cc2)N(CCc2ccccc2)C(=O)C1=O	.	1	.	6%	.	4%
Cc1nc2nc(CNC(=O)c3cccc(F)c3)nn2c(C)c1CCC(=O)Nc1ccc(F)cc1	.	.	.	2%	3%	-9%
CCOc1ccccc1-c1nc(-c2cc3ccccc3nc2OC)no1	?	-5	11	16µM*	-5%	23µM*
Cc1cccc(C)c1OCCNC(=O)c1ccc2ccccc2n1	?	38	25	21µM*	3%	16µM*
CN1CCN(C(CNC(=O)C(=O)Nc2cccc(Cl)c2)c2ccc3c(c2)OCO3)CC1 (stereo unspecified)	.	.	.	?	-3%	?
CCc1nnc(NC(=O)CSc2nc3c([nH]c4ccccc43)c(=O)n2-c2cc(C)cc(C)c2)s1	.	.	.	?	5%	16µM*
C#CCOc1ccc(-c2nnc(Nc3ccc(NC(C)=O)cc3)c3ccccc23)cc1	.	.	.	?	.	16µM*
COc1cccc(-c2cc3nc(-c4ccccc4)cc(N4CCN(C(=O)c5ccoc5)CC4)n3n2)c1	.	-13	.	7.3µM*	.	5.2µM*

Screening data: PubChem, National Center for Advancing Translational Sciences (NCATS)
